56 compounds from PubChem BioAssay AID720532 (National Center for Advancing Translational Sciences (NCATS), 2013) can be followed below.

Where “and” joins values, the source holds several entries; their conditions need not be identical. Equal entries are not always repeated. Hit rate of the full screen: of about 18,000 compounds, about 1,200 (6.7%) were called active. A call without a number means that no potency is given here. Roughly 16% stayed inconclusive and do not appear here. Calls follow the shape of the full dose curve; tested in HEK293 cells. This excerpt belongs to a sample that is enriched for actives. Some structures have more than one record in an assay (separate samples or runs), and their calls can disagree.
Potency is read from the fitted curve at half-maximal effect.

This assay is described as follows: qHTS for Inhibitors of binding or entry into cells for Marburg Virus. The note with it: Marburg virus pseudotype entry/binding inhibition, cell-based; series mostly up to 49.2 µM. On the technique in general: In qHTS, concentration-response curves come from the screen itself.
Turning to `CCCCN1CC(COCc2ccccc2)OCCS1(=O)=O` (stereo unspecified), the activity change, negative = inhibition entry was “inactive”.
On the same count and under the same terms, to `O=C(O)C1CCCN(CCC=C(c2ccccc2)c2ccccc2)C1` (stereo unspecified) belongs “inactive”; to `C#CCNc1ccc2c(c1)OC[C@@H](C)NS2(=O)=O`, “inactive”; to `COC(=O)C(C(=O)OC)[C@@H](NC=O)c1ccccc1`, “inactive”.
For `O=S1(=O)CC(N2CCC(Cc3ccccc3)CC2)CN1Cc1ccccc1` (stereo unspecified), the activity change, negative = inhibition entry was “inactive”.
Still for that read-out and setting: to `CCN(CCNC(=O)[C@H]1C=C(OC)C(=O)C[C@@H]2c3ccccc3C[C@]12C)C(C)=O` belongs 0.4% [at 8.59 µM] (inactive).
The same measure, in the same setting: to `CCCCC[C@H](O)/C=C/[C@@H]1[C@@H](CC(=O)CCC(=O)O)[C@@H](O)C[C@H]1O` belongs “inactive”.
For `CCCCC/C=C\CC1OC1CCCCCCCC(=O)O` (stereo unspecified), the activity change, negative = inhibition result is “inactive”.
On the same count and under the same terms, in the case of `COC(=O)C(C(=O)OC)C1c2ccccc2C=C(C2CC2)N1C(=O)OC` (stereo unspecified) it was “inactive”; in that of `CC(C)NC[C@H](O)c1ccc2ccccc2c1`, “inactive”; in that of `CC(Nc1oc(-c2ccccc2)nc1-c1ccccc1)c1ccccc1` (stereo unspecified), “inactive”.
Regarding `COc1ccc(CC(N)C(=O)NC2C(O)[C@H](n3cnc4c(N(C)C)ncnc43)O[C@@H]2CO)cc1` (stereo partly specified), the Potency is 3.98 µM (active).
On the same count and under the same terms, in the case of `CC(C)=CCC[C@]1(C)[C@@H](CC=C(C)C)C[C@@]2(CC=C(C)C)C(=O)[C@]1(C(=O)C(C)C)C(=O)C(CC=C(C)C)=C2O` it was 15.8 µM (active).
As to `Nc1ccc2c3c(cccc13)C(=O)NC2=O`, the activity change, negative = inhibition result was “inactive”.
`CCCCOCC1CN(CCCC)S(=O)(=O)c2c(Oc3ccc(F)cc3)cccc2O1` (stereo unspecified): the activity change, negative = inhibition result was “inactive”.
`COc1ccc(Nc2ncnc3ccc(OC)cc23)cc1`: the activity change, negative = inhibition result was “inactive”.
In the case of `C[C@@H]1C[C@H]2CC[C@H](O2)[C@H](C)C(=O)O[C@@H](C)C[C@@H]2CC[C@@H](O2)[C@@H](C)C(=O)O[C@H](C)C[C@H]2CC[C@H](O2)[C@H](C)C(=O)O[C@@H](C)C[C@@H]2CC[C@@H](O2)[C@@H](C)C(=O)O1`, the Potency was 0.631 µM (active).
For `O=C1C=C(c2ccccc2)CCC1`, the activity change, negative = inhibition result was “inactive”.
As for `COC(=O)C1(C(C)=O)CC2=CC[C@H]3C(=O)N(c4ccccc4)C(=O)[C@H]3[C@@H]2Cc2ccccc2[C@@H]1C[N+](=O)[O-]` (stereo partly specified), the activity change, negative = inhibition result is “inactive”.
Still for that read-out and setting: to `COCOCCn1cc(CN2CCS(=O)(=O)N(Cc3ccc(-c4cccc(N(C)C)c4)cc3)C(CC(C)C)C2=O)nn1` (stereo unspecified) belongs “inactive”.
With `CC/C=C\C/C=C\C/C=C\C/C=C\C/C=C\C/C=C\CCC(=O)NC(C)C(=O)O` (stereo unspecified), the activity change, negative = inhibition result was “inactive”.
Still for that read-out and setting: in the case of `COc1cc(OC)c2c(c1Cl)OC1(C2=O)C(O)=CC(=O)CC1C` (stereo unspecified) it was “inactive”; in that of `COc1ccc(-c2nc3c(c4c2C[C@H](c2ccccc2)OC4)CN(C(=O)c2cccnc2)CC3)c(C)c1`, 29.8% [at 8.59 µM] (inactive); in that of `CC1(OC(=O)C2CCCC2)C(=O)C=C2C=C(c3ccc(C#N)cc3)OC=C2C1=O` (stereo unspecified), “inactive”.
Consider `O=c1c(CN2CCOc3ccc(CN4CCC(Oc5cccnc5)CC4)cc3C2)coc2ccccc12`, for which the Potency was 11.2 µM (active).
As to `Nc1nc2nc(Cl)[nH]c2c(=O)[nH]1`, the activity change, negative = inhibition result is “inactive”.
`OCCN1CCN(CC/C=C2\c3ccccc3Sc3ccc(C(F)(F)F)cc32)CC1`: the Potency is 12.6 µM (active).
As to `COC(=O)CC=C[C@@H](C)[C@H](NC(=O)OCC(Cl)(Cl)Cl)c1ccc2ccccc2c1`, the activity change, negative = inhibition is -17.9% [at 8.59 µM] (inactive).
As for `CCOC(=O)C1=C(C(=O)OCC)C(C(=O)OCC)N(S(=O)(=O)C(F)(F)F)c2ccccc21` (stereo unspecified), the activity change, negative = inhibition entry was “inactive”.
For `COc1ccc2nccc(C(=O)O)c2c1`, the activity change, negative = inhibition result was “inactive”.
As for `COc1ccc2[nH]cc(CCNCc3ccc(Br)cc3)c2c1`, the Potency was 15.8 µM (active).
For `S=C(NCCCc1cnc[nH]1)NCCCN(Cc1ccc(Cl)c(Cl)c1)c1ccc(Br)cn1`, the Potency was 20 µM (active).
Same read-out and setting: to `CC[C@@H]1CN2CC[C@@H]1C[C@H]2[C@H](O)c1ccnc2ccc(OC)cc12` belongs 31.6 µM (active).
Regarding `O=C(OCCN1CCOCC1)C1(c2ccccc2)CCCCC1`, the Potency entry is “inactive and 31.6 µM (active)”.
`CC(C)(C)OC(=O)Nc1ccc(OCc2cn(CC(=O)c3ccc(O)cc3)nn2)cc1`: the activity change, negative = inhibition entry was “inactive”.
As for `C=CCOC(=O)NC(c1ccc(F)c(F)c1)C(C(=O)COC)C(=O)OC` (stereo unspecified), the activity change, negative = inhibition entry was “inactive”.
Turning to `CO/N=C(/C(=O)N[C@@H]1C(=O)N2C(C(=O)O)=C(Cn3nnc(C)n3)CS[C@H]12)c1csc(N)n1`, the activity change, negative = inhibition entry was “inactive”.
In the case of `CC[C@H](C)[C@H](NC(=O)[C@@H](N)CCC(=O)O)C(=O)N[C@@H](CC(C)C)C(=O)N[C@@H](CC(=O)O)C(=O)N[C@H](C(=O)N1CCC[C@H]1C(=O)N[C@@H](CO)C(=O)N[C@H](C(=O)O)[C@@H](C)O)C(C)C`, the activity change, negative = inhibition entry was “inactive”.
For `COCCN1C(=O)N[C@@H](CCc2ccccc2)[C@H](C(C)=O)[C@H]1C`, the activity change, negative = inhibition was -2.21% [at 8.59 µM] (inactive).
Still for that read-out and setting: to `O=S1(=O)CCSCCN1Cc1ccccc1F` belongs “inactive”.
Turning to `O=C(Nc1cccc(C(=O)N2CCCC2)c1)c1ccccc1`, the activity change, negative = inhibition entry was “inactive”.
Take `COc1ccc(C[C@H](N)C(=O)N[C@@H]2[C@H](O)[C@H](n3cnc4c(N(C)C)ncnc43)O[C@@H]2CO)cc1`: the Potency was 2.24 µM (active).
Consider H-EHIPA-OH, for which the activity change, negative = inhibition result was “inactive”.
On to `CC(=O)N1CCN(Cc2cc(=O)oc3cc(C)ccc23)CC1`, for which the activity change, negative = inhibition entry was “inactive”.
As for `CC(C)[C@H]1CC[C@@H](C)C[C@H]1O`, the activity change, negative = inhibition result is “inactive”.
Regarding `NC[C@@H]1O[C@H](O[C@@H]2[C@H](O[C@@H]3O[C@H](CO)[C@@H](COC[C@H]4O[C@@H](CN)[C@@H](O)[C@@H](O)[C@@H]4N)[C@@H]3O)[C@@H](O)[C@@H](N)C[C@H]2N)[C@@H](N)[C@H](O)[C@@H]1O`, the activity change, negative = inhibition result is “inactive”.
Still for that read-out and setting: in the case of `CC(=O)C1=C(C)N(Cc2ccccc2)C(=O)NC1c1cccs1` (stereo unspecified) it was 3.55% [at 8.59 µM] (inactive).
Still for that read-out and setting: in the case of `COC(=O)Nc1nc2ccc(Sc3ccccc3)cc2[nH]1` it was “inactive”; in that of `CCCCN1CC(COc2ccccc2)Oc2cccc(F)c2S1(=O)=O` (stereo unspecified), “inactive”; in that of `CCC(C(=O)OCCN(CC)CC)c1ccccc1` (stereo unspecified), “inactive”.
Same read-out and setting: in the case of `COCCN1C(=S)NC(c2cccc(F)c2)C(C(=O)OC)=C1C` (stereo unspecified) it was 20.9% [at 8.59 µM] (inactive); in that of `CO/N=C(\C(=O)N[C@@H]1C(=O)N2C(C(=O)O)=C(C[N+]3(C)CCCC3)CS[C@H]12)c1csc(N)n1`, “inactive”.
As to `C=CCN(Cc1ccc([N+](=O)[O-])cc1)S(=O)(=O)C=C`, the activity change, negative = inhibition result was “inactive”.
Still for that read-out and setting: to `CCCCC/C=C\C[C@H](O)/C=C/C=C/C=C/[C@@H](O)CCCC(=O)O` belongs “inactive”.
The same measure, in the same setting: to `CCN1C(=S)NC(c2cccc(C(F)(F)F)c2)C(C(=O)OC)=C1C` (stereo unspecified) belongs 95.8% [at 8.59 µM] (inactive); to `FC(F)(F)c1ccc(-c2nn3ncccc3c2-c2ccnc(Nc3ccc4c(c3)OCCO4)n2)cc1`, “inactive”.
